# Measured values published in PubChem BioAssay (NCI).
# This is part of a sample that, as a whole, favours compounds with a hit. Of some 83,000 tested, about 20% had one in any assay.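 Growth was measured after 48 h exposure to one concentration of compound in 96-well plates. Values under 10 count as active.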 Values without a mark were called inactive. Active and inactive are the calls of the source.
# Assays:
# Test in all cases: NCI-60 one-dose screen, 48 h (100 = growth as untreated, 0 = no growth, -100 = all killed)
# Conditions in all cases: 10 µM unless noted
# [1] = test system: NCI-H23 lung
# [2] = test system: NCI-H226 lung
# [3] = test system: NCI-H322M lung
# [4] = test system: HOP-62 NSCLC
# [5] = test system: HOP-92 NSCLC
# [6] = test system: NCI-H522 lung
# [7] = test system: A549/ATCC NSCLC
# [8] = test system: 786-0 renal
# [9] = test system: COLO 205 colon
# [10] = test system: DU-145 prostate
# [11] = test system: K-562 leukemia
# [12] = test system: MALME-3M melanoma
# [13] = test system: MDA-MB-231 breast
# [14] = test system: RXF 393 renal
# [15] = test system: SF-268 CNS
# [16] = test system: SF-295 CNS
# [17] = test system: SF-539 CNS
# [18] = test system: UACC-257 melanoma
# [19] = test system: M14 melanoma
# [20] = test system: NCI-H460 lung
Structure (SMILES),growth [1],growth [2],growth [3],growth [4],growth [5],growth [6],growth [7],growth [8],growth [9],growth [10],growth [11],growth [12],growth [13],growth [14],growth [15],growth [16],growth [17],growth [18],growth [19],growth [20]
COc1cc2cc(C(=O)N3C[C@@H](CCl)c4c3cc(OC(=O)N(CCC(=O)N3CCN(C)CC3)C3CCCCC3)c3ccccc43)[nH]c2c(OC)c1OC,-86.8% (active),-11.1% (active),-28.6% (active),-55.7% (active),-71% (active),-82% (active),-24.1% (active),-96% (active),-66.7% (active),-73.5% (active),-20.6% (active),-97.6% (active),-61.4% (active),-93.3% (active),-41.5% (active),-68.3% (active),-93% (active),-78.6% (active),-84.5% (active),–
COc1ccc(-c2cc(C)nc3[nH]c(=O)sc23)cc1,74.3%,36.3%,68.4%,44.9%,16.3%,61.8%,52.8%,0.453% (active),119%,67.3%,62.5%,95.2%,34.6%,57%,69.4%,45.7%,49.5%,95.3%,98.5%,–
O=C(N/N=C/c1c[nH]c2ccccc12)Nc1ccccc1Cl,1.51% (active),19.8%,41.7%,18.4%,3.23% (active),-41.8% (active),15.2%,-41.4% (active),-39.7% (active),6.12% (active),12.2%,33.3%,16.5%,-36.1% (active),7.97% (active),-37.1% (active),-10.7% (active),43.8%,10.9%,1.98% (active)
COc1c(B(O)O)cccc1-c1nc2ccc3cn[nH]c3c2c2c1CCCC2,72.8%,49.5%,67.7%,68.7%,27.2%,62.6%,41.9%,31.8%,71.7%,69.1%,74.7%,87%,25.3%,-30.3% (active),50.3%,70%,9.76% (active),83.9%,88.4%,–
COc1ccc(C(=O)NNC(=O)CSc2nc3sc4c(c3c(=O)n2-c2ccc(Cl)cc2)CCCC4)cc1,63.2%,33.1%,–,18.7%,60.8%,59%,86.7%,102%,118%,89%,56.7%,60.3%,44%,82.2%,84.3%,94.7%,-55.2% (active),100%,77.4%,87.2%
CN(C)CCCc1ccc(Nc2cnn(C)c(=O)c2Cl)cc1,98%,99%,92.9%,108%,110%,96.3%,93.8%,95.9%,118%,116%,89.8%,88.8%,108%,90.2%,113%,89.2%,94%,98.5%,100%,–
COc1ccc2c(c1)C(Sc1ccc(Br)cc1)c1c(nc(N)c(C#N)c1N)O2 (stereo unspecified),79.1%,83.1%,84.2%,93.7%,111%,77.1%,89.7%,83%,90%,95.4%,69.1%,85.2%,79.2%,67.6%,75.2%,81.1%,88.8%,103%,85.6%,–
CCOC(=O)/C(F)=C/C1CC1C(c1ccccc1)c1ccccc1 (stereo unspecified),73.8%,91.8%,80.6%,125%,84.1%,94.8%,91.7%,93%,117%,106%,70.4%,81.2%,88.4%,77.2%,99.1%,88.7%,96.5%,105%,91.7%,–
COc1ccc2[nH]c(O)c(N=Nc3nc(-c4ccccc4)cs3)c2c1,23.9%,11.2%,26.5%,21.3%,-8.09% (active),8.94% (active),2.49% (active),-44.8% (active),30%,34.6%,28.9%,22.5%,60.1%,4.35% (active),17.1%,-8.96% (active),-11.9% (active),59.3%,55.6%,–
Cn1cc(-c2cc(N)n3nc(-c4c[nH]c5ccc(F)cc45)cc3n2)c2cccnc21,-68.2% (active),-67.5% (active),-37.5% (active),-85.9% (active),-73.7% (active),-68.8% (active),-87.1% (active),-95.2% (active),-79.1% (active),-75.7% (active),-32% (active),-93% (active),-85.9% (active),-81.2% (active),-27% (active),-93.9% (active),-96.3% (active),-87.3% (active),-89.5% (active),–
O=C1/C(=C/C=C/c2ccco2)SC(=S)N1CC(=S)C1C=CS(=O)(=O)C1 (stereo unspecified),83.1%,89.1%,38.8%,130%,121%,32.5%,47.7%,91.2%,76%,97.4%,75%,83.3%,85.8%,79.4%,91%,88.9%,99%,92.3%,98.9%,–
Cn1cc(-c2cc3nc(-c4cn(C)c5ncccc45)cc(N)n3n2)c2cc(F)ccc21,21.2%,3.92% (active),52.1%,-14.7% (active),-0.741% (active),22.7%,19.6%,17.6%,47.1%,21.8%,20.7%,62%,3.66% (active),-14.4% (active),52.3%,28.3%,12.8%,72.7%,71.2%,–
Cc1cccc(-c2ccccc2Oc2ccc3nnc(Cl)n3n2)c1,96.8%,103%,99.9%,114%,130%,102%,98.7%,98.8%,127%,111%,103%,94.4%,107%,107%,106%,95.3%,98.8%,99%,97.6%,–
COc1ccc(C2=NN(C(=O)[C@H]3[C@@H](c4ccco4)c4sc(=O)[nH]c4S[C@@H]3C)C(c3ccc4ccccc4c3)C2)cc1 (stereo partly specified),33.8%,29.3%,49.1%,59.7%,29.1%,4.06% (active),17.6%,44.6%,7.92% (active),62.7%,16%,50.6%,47.5%,11.2%,45.3%,38.6%,28.6%,43.2%,24.1%,–
COc1cc(/C=C/C(=O)c2cnn(-c3cc(=O)[nH]c4ccc(C)cc34)c2C)cc(OC)c1OC,-45% (active),-17.8% (active),9.59% (active),2.27% (active),50.6%,-87.1% (active),6.23% (active),-27% (active),-91.6% (active),-54.6% (active),0.896% (active),-19.5% (active),-2.3% (active),-76.9% (active),6.69% (active),12.7%,-29% (active),5.74% (active),-51.2% (active),–
